The campaign covered roughly 360,000 compounds. About 11,000 (3.1%) were called active. Another 2% or so got no clear call; they are omitted. For the sample, actives were picked, then their nearest neighbours and some compounds at random. Values without a mark were called inactive. No stated cut-off is given here; in the data, active means fluorescence intensity above about 16000; inconclusive means no clear call, values can overlap the other calls; inactive means below that.
Assay: compound fluorescence in toxin protease inhibitor counterscreen, primary screen, artefact control for toxin protease inhibitor project, biochemical, multiplex microsphere, HTS (AID 624483)
Conditions: compound autofluorescence counterscreen, microsphere flow cytometry; active compounds read high

Going from `CC(=O)NN=C(C)c1ccc(NC(=O)C2CC2)cc1` to `Cc1cccc(NC(=O)C2CCN(C(=O)NC3CCCCC3)CC2)c1`, the fluorescence intensity rises from 3420 to 3730.

Going from `CCCCCn1nnnc1-c1nc2cc3ccccc3cc2[nH]c1=O` to `CCOC(=O)c1cnc(COc2ccccc2Cl)[nH]c1=O`, the fluorescence intensity rises from 5190 to 5960.

Going from `COc1ccccc1CSc1ncc(-c2ccc([N+](=O)[O-])cc2)[nH]1` to `COc1cccc(-c2cnc(C(O)c3ccccc3OC)[nH]2)c1` (configuration not stated), the fluorescence intensity rises from 2560 to 4140.

Compared with `CC(O)C(NS(=O)(=O)c1ccc(Cl)cc1)C(=O)OCc1cc([N+](=O)[O-])cc2c1OCOC2` (configuration not stated), `Cc1ccc2c(=O)cc(C(=O)NCCc3ccc(S(N)(=O)=O)cc3)oc2c1C` is higher in fluorescence intensity: 3270 for the first, 3650 for the second.

First: Cn1c(NC(=O)c2ccco2)c(-c2ccccc2Cl)c(=O)c2ccccc21
Second: O=C(O)c1ccccc1Cc1ccc(F)c2ccccc12
The fluorescence intensity of the first is higher: 5600 for the first, 3460 for the second.

Compared with `CN(Cc1nc2ccccc2c(=O)[nH]1)Cc1cc(=O)oc2ccc3ccccc3c12`, `CCN(CC(=O)NC(=O)NCc1ccccc1)Cc1nc2ccccc2c(=O)[nH]1` is lower in fluorescence intensity: 10600 for the first, 4790 for the second.

Going from `Cc1ccccc1/[N+]([O-])=C/c1ccncc1` to `CCOc1ccccc1NC(=O)c1cccnc1`, the fluorescence intensity falls from 3600 to 3020.

Compared with `O=C(Nc1ccc(F)cc1)Nc1nnc([C@H]2C[C@H](O)[C@@H](CO)O2)s1`, `O=C(Nc1ccc(Cl)cc1)c1csc([C@H]2C[C@H](O)[C@@H](CO)O2)n1` is lower in fluorescence intensity: 2870 for the first, 2790 for the second.

Going from `CCOc1ccc(C(=O)Nc2nccs2)cc1[N+](=O)[O-]` to `CCOC(=O)c1cc(NC(=O)c2cccnc2)ccn1`, the fluorescence intensity rises from 2430 to 3490.

First: COc1cccc(OCC(=O)NNC(=O)c2cnccn2)c1
Second: COc1ccc2c(CC(=O)NNC(=O)c3ccccc3F)coc2c1
The fluorescence intensity of the first is lower: 2360 for the first, 2950 for the second.

First: Cc1ccc(CC2(C)C(=O)Nc3ccc(OC(F)(F)F)cc32)cc1 (configuration not stated)
Second: CCOc1ccc(OCC)c(NC(=O)CCS(=O)(=O)c2ccc(C)cc2)c1
The fluorescence intensity of the first is lower: 3690 for the first, 3840 for the second.

Going from `O=C(COc1ccc(S(=O)(=O)Nc2cccc(C(F)(F)F)c2)cc1)N1CCOCC1` to `Cc1cc(C)cc(OCC(=O)Nc2ccc(S(=O)(=O)Nc3ccccn3)cc2)c1`, the fluorescence intensity falls from 4570 to 2260.

Compared with `C#Cc1ccc(NC(=O)C2(C)CCN2C(=O)Cc2ccc(-c3ccccc3)cc2)cc1` (configuration not stated), `Cc1nc(C(=O)Nc2ccc(Cl)cc2)sc1C1(C)CC(c2ccccc2)=NO1` (configuration not stated) is lower in fluorescence intensity: 3720 for the first, 3390 for the second.

First: Cc1ccc(C)c(NC(=S)NNC(=S)Nc2ccc(C(C)C)cc2)c1
Second: C/C(=N\NC(=S)Nc1ccc(C)cc1)c1cc2ccccc2o1
The fluorescence intensity of the first is lower: 3300 for the first, 4230 for the second.

Compared with `COCc1cccc(-c2csc(C(O)c3ccc(F)cc3)n2)c1` (configuration not stated), `CCOC(=O)CSc1nnc(CNC(=O)c2ccco2)n1-c1ccc(F)cc1` is higher in fluorescence intensity: 3440 for the first, 8100 for the second.

First: O=C(CC1Nc2ccccc2NC1=O)Nc1ccccc1 (configuration not stated)
Second: Cn1c(Cc2cccs2)nnc1SCC(=O)Nc1ccccc1
The fluorescence intensity of the first is lower: 3710 for the first, 5420 for the second.

Going from `N#Cc1ccc(-c2ccc3nccn3c2)cc1` to `Cc1ccc(-c2nnc(SCC(=O)N/N=C/c3cccs3)n2-c2ccc(C)cc2)cc1`, the fluorescence intensity falls from 3660 to 2620.

Going from `Cc1ccc(NS(=O)(=O)c2ccc(C(C)(C)C)cc2)cn1` to `Cc1ccc(NC(=O)COc2ccc(/C=N\NC(=O)c3cccnc3)cc2)cc1C`, the fluorescence intensity rises from 3470 to 4500.

First: CSc1cccc(NC(=S)N(C(C)C)C(C)c2ccccn2)c1 (configuration not stated)
Second: O=C(CSc1nnc(-c2ccccn2)n1-c1ccccc1)Nc1ccc2c(c1)OCO2
The fluorescence intensity of the first is higher: 3430 for the first, 2680 for the second.

Compared with `COc1ccc(C(=O)NC2(C(F)(F)F)NC(=O)N(CCCc3ccccc3)C2=O)c(OC)c1OC` (configuration not stated), `CCOC(=O)CSc1nnc(CNC(=O)c2cccs2)n1-c1cc(OC)ccc1OC` is higher in fluorescence intensity: 8270 for the first, 9680 for the second.

Going from `O=C(NCc1cccnc1)c1ccccc1NC(=O)c1c(F)cccc1F` to `NC(=O)CC(NC(=O)Cc1cccc2ccccc12)c1ccc(NCc2cc(F)ccc2F)c([N+](=O)[O-])c1` (configuration not stated), the fluorescence intensity falls from 5910 to 4100.

Going from `CCOC(=O)c1ccc(-n2c(CCC(=O)O)ccc2-c2ccccc2)cc1` to `Cc1onc(-c2ccccc2)c1-c1nnc(COC(=O)c2ccc(N(C)C)cc2)o1`, the fluorescence intensity falls from 3600 to 3380.

Compared with `COc1c(O)ccc2c1CN1CCc3cc4c(cc3C1C2)OCO4` (configuration not stated), `Cc1ccc(-n2c(SCC(=O)Nc3ccc4c(c3)OCO4)nnc2-c2ccccn2)cc1` is higher in fluorescence intensity: 4960 for the first, 9860 for the second.

Going from `COc1ccc(C2OC(CCc3ccccc3)Cc3[nH]c(=S)[nH]c(=O)c32)cc1` (configuration not stated) to `CC(NCCc1ccc(S(N)(=O)=O)cc1)C(=O)NCc1ccccc1` (configuration not stated), the fluorescence intensity falls from 5590 to 3370.

First: OC[C@@H]1CN(Cc2ccc(-c3ccccc3)cc2)C[C@H](n2cnc3c(NC4CCCC4)ncnc32)O1
Second: CCN(C(=O)CN1CCN(Cc2ccccc2)CC1)c1c(N)n(Cc2ccccc2)c(=O)[nH]c1=O
The fluorescence intensity of the first is higher: 3740 for the first, 3390 for the second.

Going from `COc1ccc(-n2c(SCC(=O)NCc3cccs3)nnc2-c2ccoc2C)cc1` to `CCn1c(SCC(=O)c2ccc(Cl)s2)nnc1-c1cccs1`, the fluorescence intensity rises from 3110 to 3490.

First: CCNC(=O)C1(C)CCCN(Cc2noc(-c3ccccc3OC)n2)C1 (configuration not stated)
Second: CC(C)CNC(=O)C1(C)CCCN1C(=O)CSc1ccccc1 (configuration not stated)
The fluorescence intensity of the first is higher: 3700 for the first, 3520 for the second.

Going from `CCN(CC)c1nc(-c2ccccc2)cc(C(F)(F)F)c1C#N` to `CCOn1c(SC(C)C)nc2ccccc2c1=O`, the fluorescence intensity rises from 2560 to 10100.

Compared with `O=C(C=CC(=O)Nc1ccc(F)cc1F)Nc1ccc(F)cc1F`, `COc1ccc(NC(=O)C2(C)Cc3c(-c4cccc(NC(C)=O)c4)ccnc3O2)cc1OC` (configuration not stated) is lower in fluorescence intensity: 6040 for the first, 3020 for the second.

Compared with `CCc1nc2ccc(C(=O)N(C)CCN(C)C)cn2c1N(CC)CCOC`, `CCCCN(CCCC)CCNC(=O)CN1C(=O)COc2ccc(S(=O)(=O)N3CCOCC3)cc21` is higher in fluorescence intensity: 3650 for the first, 5470 for the second.

Going from `O=C(NCC(O)c1nc2ccccc2[nH]1)c1ccc(Br)cc1` (configuration not stated) to `O=C(O)c1ccc(N/N=C/c2cn(-c3ccccc3)nc2-c2cccs2)cc1`, the fluorescence intensity falls from 5430 to 3970.

Compared with `C[C@@H]1CC2=C(C(=O)OC(C)(C)O2)[C@@H](C2CC2)O1`, `C=C1C(=O)OC2C1CCC(C)=CCCC1(C)OC21` (configuration not stated) is higher in fluorescence intensity: 5730 for the first, 6040 for the second.

Compared with `Cc1csc(=O)n1CCC(=O)OCC(=O)NNC(=O)c1ccc(Br)cc1`, `CSCCC(NS(=O)(=O)c1ccc2c(c1)oc(=O)n2C)C(=O)NCc1ccccc1` (configuration not stated) is higher in fluorescence intensity: 3030 for the first, 4490 for the second.

Compared with `COc1ccc(NC(=O)C2(C)Cc3c(-c4cccc(NC(C)=O)c4)ccnc3O2)cc1` (configuration not stated), `Cc1ccc2c(c1)N(CC(=O)NCCc1ccc(Cl)cc1)C(=O)c1cccnc1O2` is higher in fluorescence intensity: 3560 for the first, 5070 for the second.

First: COCCCn1c(Cc2csc(Nc3cccc(Cl)c3)n2)nnc1SCC(=O)OC1CCCCC1
Second: COCC(C)n1c(SCC(=O)NC2CCCCC2C)nc2ccccc2c1=O (configuration not stated)
The fluorescence intensity of the first is higher: 3010 for the first, 2940 for the second.

Going from `O=C(CP(=O)(c1ccccc1)c1ccccc1)N1CCOCC1` to `Cc1noc(C)c1S(=O)(=O)N(C)C[C@H]1OCCCC[C@@H](C)Oc2ccc(NC(=O)CCCN(C)C)cc2C(=O)N([C@H](C)CO)C[C@@H]1C`, the fluorescence intensity falls from 4810 to 3820.

First: CCOC(=O)c1cc(C)nc(S(C)(=O)=O)c1C#N
Second: COc1ccc(-c2cc(NC(C)=O)c3ncc(-c4cc(OC)c(OC)c(OC)c4)n3c2)cn1
The fluorescence intensity of the first is higher: 6150 for the first, 2720 for the second.

`O=C1CCC(=O)N1CCC(=O)N(C(=O)NC1CCCCC1)C1CCCCC1` showed a fluorescence intensity of 3950.

For `Nc1ccccc1SCc1cc([N+](=O)[O-])cc2c1OCOC2`, the fluorescence intensity was 22000 (active).
For `CCN(Cc1nc2ccccc2c(=O)[nH]1)Cc1cc(=O)oc2cc(C)c(C)cc12`, the fluorescence intensity was 22700 (active).
With `COc1ccc(C(=O)NNC(=O)c2cnccn2)cc1[N+](=O)[O-]` the fluorescence intensity was 16500 (active).
For `O=C(Nc1cccc(OCC(=O)N2CCOCC2)c1)C1CCCCC1`, the fluorescence intensity was 23600 (active).
For `Cc1ccc(NC(=S)N/N=C2/CCCc3c(C)cc(C)cc32)cc1`, the fluorescence intensity was 20600 (active).
For `Cc1ccc(S(=O)(=O)Nc2ccc3ncccc3c2)cc1`, the fluorescence intensity was 22700 (active).
With `O=C(NC1(C(F)(F)F)NC(=O)N(Cc2cccnc2)C1=O)c1ccccc1Cl` (configuration not stated) the fluorescence intensity was 21200 (active).
With `CCOC(=O)c1ccc(COC(=O)CCc2nc(-c3ccccc3)c(-c3ccccc3)o2)cc1` the fluorescence intensity was 16400 (active).
In the case of `CCOC(=O)c1cc(NC(=O)c2cccnc2)cc(C(=O)OCC)c1`, the fluorescence intensity is reported as 24800 (active).
In the case of `Cc1ccc(-n2c(Cc3cccs3)nnc2SCC(=O)OC(C)C)cc1`, the fluorescence intensity is reported as 23800 (active).
For `CCOC(=O)CSc1nnc(CNC(=O)c2cccs2)n1-c1ccccc1`, the fluorescence intensity was 24300 (active).
In the case of `CCn1c(Cc2cccs2)nnc1SCC(=O)c1ccc(C)cc1`, the fluorescence intensity is reported as 23000 (active).
In the case of `COc1ccc(-n2c(SCC(=O)OC(C)C)nnc2-c2ccccn2)cc1`, the fluorescence intensity is reported as 23500 (active).
In the case of `O=C(N/N=C/c1sc(N2CCCCC2)nc1-c1cccs1)c1cccnc1`, the fluorescence intensity is reported as 16400 (active).
In the case of `CCOc1ccc(OCC)c(NC(=O)C(NS(=O)(=O)c2ccc3c(c2)oc(=O)n3C)C(C)C)c1` (configuration not stated), the fluorescence intensity is reported as 20600 (active).
For `CCCCSc1[nH]c(=O)c(C(=O)OCC)cc1C#N`, the fluorescence intensity was 23400 (active).
In the case of `CCOC(=O)C(C)Sc1nc2ccccc2c(=O)n1CC1CCCCC1` (configuration not stated), the fluorescence intensity is reported as 19900 (active).
